# Results: paper PMC4336329 (PLoS ONE, 2015)
# About 14,000 (4.5%) of roughly 310,000 compounds showed an effect of 50% or more. Effects have a minus sign here. What follows is part of a selection rich in strong results, with near analogues and random picks from the rest.
# Target: human ether-à-go-go-related gene (hERG) potassium channel (human, UniProt Q12809)
# Assay: primary screen, population patch clamp on CHO cells stably expressing hERG; higher = less effect of the substance
# Experimental: Briefly, Chinese hamster ovary (CHO) cells stably expressing the hERG channel were dislodged from tissue culture flasks and dispensed into PPC plates. […] During the recording, background leak currents were estimated by a 100 ms step to -80 mV from an initial holding potential of -70 mV and subtracted from the subsequent current measurement. The campaign was conducted in two phases using slight differences in recording protocol. In the first phase, the initial voltage pulse used a 100 ms step to -30 mV from a holding potential of -70 mV, a 2 s conditioning step to +25 mV, and a 2 s test step to -30 mV. During the second phase of the screen, the potential during the conditioning step was raised to +45 mV. In both phases of the campaign, a secondary voltage pulse was applied using the same parameters as the second phase initial pulse. The initial and secondary pulses were applied in the absence of compound, and upon application of 1 μM and 10 μM test concentrations. […]
# 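Also: peak tail current of the secondary pulse compared with the same well before compound.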
# Chain of human ether-à-go-go-related gene (hERG) potassium channel (Q12809 whole entry, looked up): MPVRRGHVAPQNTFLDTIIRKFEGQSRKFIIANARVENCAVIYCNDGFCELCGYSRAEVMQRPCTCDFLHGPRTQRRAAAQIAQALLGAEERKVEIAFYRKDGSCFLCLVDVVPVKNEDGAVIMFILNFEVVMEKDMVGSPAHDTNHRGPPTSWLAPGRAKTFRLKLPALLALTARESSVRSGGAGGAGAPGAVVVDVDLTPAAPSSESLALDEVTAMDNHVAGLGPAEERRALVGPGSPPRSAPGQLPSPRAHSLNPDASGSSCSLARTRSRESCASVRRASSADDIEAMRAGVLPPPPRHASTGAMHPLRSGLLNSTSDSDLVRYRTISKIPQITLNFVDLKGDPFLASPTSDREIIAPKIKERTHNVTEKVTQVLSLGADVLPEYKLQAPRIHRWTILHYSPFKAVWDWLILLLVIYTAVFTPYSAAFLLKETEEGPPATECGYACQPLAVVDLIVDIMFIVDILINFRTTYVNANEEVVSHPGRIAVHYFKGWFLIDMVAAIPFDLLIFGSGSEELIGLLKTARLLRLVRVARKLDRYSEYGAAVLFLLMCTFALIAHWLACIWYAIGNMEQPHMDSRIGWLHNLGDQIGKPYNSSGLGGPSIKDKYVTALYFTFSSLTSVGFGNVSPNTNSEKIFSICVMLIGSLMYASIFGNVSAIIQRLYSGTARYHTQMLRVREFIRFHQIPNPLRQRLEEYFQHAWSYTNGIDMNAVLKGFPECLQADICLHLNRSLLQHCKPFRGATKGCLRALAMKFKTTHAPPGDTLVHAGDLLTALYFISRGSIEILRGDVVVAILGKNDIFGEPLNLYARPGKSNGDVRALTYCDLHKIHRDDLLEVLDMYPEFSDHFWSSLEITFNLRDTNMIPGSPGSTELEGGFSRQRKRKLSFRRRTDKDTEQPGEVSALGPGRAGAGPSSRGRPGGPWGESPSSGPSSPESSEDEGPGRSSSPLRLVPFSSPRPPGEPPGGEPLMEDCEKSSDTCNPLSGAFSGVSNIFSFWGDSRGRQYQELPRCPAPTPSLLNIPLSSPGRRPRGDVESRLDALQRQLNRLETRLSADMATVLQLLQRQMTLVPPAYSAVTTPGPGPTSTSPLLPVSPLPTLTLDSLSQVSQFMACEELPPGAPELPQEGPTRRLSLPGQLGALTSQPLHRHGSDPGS
row,SMILES,"hERG current change (%, negative = inhibition) at 10uM [%]"
1,Cc1cccc(-n2cnc3c(c2=O)c2nc4ccccc4nc2n3Cc2ccco2)c1,-63.7
2,O=C(Nc1nc2ccccc2s1)c1ccc(N2CCCCC2)c([N+](=O)[O-])c1,6.67
3,N#CC1=C(N)OC2=C(C(=O)CCC2)C12CCN(C(=O)OCc1ccccc1)CC2,-55.9
4,CCn1c(N2CCN(C(=O)C34CC5CC(CC(C5)C3)C4)CC2)nc2ccccc21,-37.9
5,O=C(CN1CCN(c2ccccn2)CC1)Nc1ccc(OCc2ccccc2)cc1,-45.3
6,Cc1ccc(NC(=O)Cn2nnc(-c3ccc4c(c3)OCO4)n2)cc1F,11
7,CCC(C)N1C(=O)N(C)C2NC(=O)NC21 (stereo not shown),-2.9
8,OCCC1CN(CC#Cc2ccccc2)CCN1Cc1ccccc1F (stereo not shown),-7.93
9,CCCCn1c(N2CCC(Cc3ccccc3)CC2)nc2c1c(=O)[nH]c(=O)n2C,-49.4
10,CCOC(=O)C1CCN(S(=O)(=O)c2cccc(-c3cn4cccc(C)c4n3)c2)CC1,-21.3
11,COCCn1c(-c2ccc(OC(F)(F)C(F)C(F)(F)F)cc2)nc2c1c(=O)[nH]c(=O)n2CC(C)C (stereo not shown),-19.5
12,COc1ccc(/C=c2\sc3nc(-c4ccccc4OC)nn3c2=O)c(OC)c1,9.67
13,O=C(CN1CCN(c2ccc(Cl)cc2)CC1)Nc1ccc(F)cc1,-60.9
14,O=C(c1cccc(C(F)(F)F)c1)C1CCCN(Cc2ncc[nH]2)C1 (stereo not shown),0.0209
15,O=C(c1cc(COc2ccc(F)cc2F)on1)N1CCN(C(=O)c2ccco2)CC1,-57.3
16,CCc1ccc(-c2nc(CSCC(=O)N3CCN(c4ncccn4)CC3)c(C)o2)cc1,-23.6
17,O=C(NCCCc1ccccc1)C1CCC(=O)N(CCc2ccc(Cl)cc2)C1 (stereo not shown),-79.8
18,Cc1cnc(NC(=O)CCCNC(=O)c2ccc(Cl)cc2)s1,12.8
19,CC1=Nc2ccc(Br)cc2C(c2ccccc2)N1CC(=O)O (stereo not shown),33.7
20,O=C(Nc1ccccc1)C1CCCN(C(=O)c2ccc(Cl)cc2)C1 (stereo not shown),-9.92
21,CCC(C)NC(=O)c1cn(CCOC)c(=O)c2c1c1ccccc1n2C (stereo not shown),20.4
22,CCn1c(SCC(=O)N2c3ccccc3CC2C)nnc1-c1ccco1 (stereo not shown),-17.6

row,SMILES,"hERG current change (%, negative = inhibition) at 10uM [%]"
1,COc1cccc(NC(=O)NCC2CCN(Cc3ccc(F)cc3)CC2)c1,-47.4
2,COc1ccc(CN2CCCC(C(=O)N(C)Cc3ccccc3)C2)cc1OC.O=C(O)C(=O)O (stereo not shown),-71.1
3,OC(CN1CCc2ccccc2C1)c1ccccc1 (stereo not shown),-9.09
4,O=C(CCc1nc2ccccc2c(=O)[nH]1)N1CCN(S(=O)(=O)c2ccc(F)cc2)CC1,-27.6
5,CC1(c2ccc3c(c2)OCCCO3)NC(=O)N(CC(=O)NCCc2ccccc2)C1=O (stereo not shown),-7.38
6,COc1ccccc1N1CCN(Cc2ccc(OC)c(OC)c2OC)CC1,-35.8
7,O=[N+]([O-])c1ccccc1CNCCCCO,-3.05
8,CN1C(CC(O)c2ccccc2)CCCC1CC(O)c1ccccc1.Cl (stereo not shown),-67.8
9,CCc1noc(C)c1C(=O)NNC(=O)c1ccccc1,-1.03
10,CCCCc1nc2ccccc2[nH]1,14.2
11,CCN(CC)CCCOC(=O)C(c1ccccc1)c1ccccc1.Cl,-56.5
12,CCN1CCCC1Cn1cnc2c([nH]c3cccc(Cl)c32)c1=O (stereo not shown),-67.2
13,CCOCCCNc1c(CC)c(C)c(C#N)c2nc3ccccc3n12,-42.3
14,O=C1c2ccccc2C(=O)c2c1cccc2N1CCN(CCO)CC1,-69.7
15,Cc1ccc(-c2c[n+](CC(=O)Nc3ccccc3)c3n2CCC3)cc1.[Cl-],-27.8
16,CC(=O)Cc1ccccc1OC(=O)c1ccco1,23.6
17,CN(CCc1ccccn1)C(=O)c1ccc(OC2CCN(CCc3ccccc3)CC2)cc1,-58.5
18,O=C(NC(=S)Nc1ccc(CN2CCOCC2)cc1)c1ccc(-c2cccc(Cl)c2)o1,7.11
19,O=C(CN1CCCCC1)Nc1ccccc1,-1.04
20,COC(=O)[C@@H]1C[C@@H]2CC[C@@H](O)C[C@@H]2N1Cc1ccc(Cl)cc1,23.7
21,O=C(OCC(=O)N1CCN(C(=O)c2ccco2)CC1)c1cccc(S(=O)(=O)N2CCc3ccccc32)c1,-84
22,COc1cccc(-c2cc(C(=O)NC3CC3)c3ccccc3n2)c1,-51.2

row,SMILES,"hERG current change (%, negative = inhibition) at 10uM [%]"
1,Cc1ccc(-c2csc(N(CCCN(C)C)C(=O)c3ccco3)n2)cc1.Cl,-74.8
2,COC(=O)Cn1c(=O)cnc2ccccc21,-2.96
3,Cc1ccc(-c2nnc(SCC#CCOC(=O)c3cccs3)o2)cc1,14.3
4,Cc1cc(Cl)ccc1OCC(=O)Nc1nc(-c2cccs2)cs1,15.6
5,CCOC(=O)Cn1c(=N)n(CCOc2ccc(OC)cc2)c2ccccc21.Cl,-56.4
6,S=C1NC(c2ccccc2)=NCN1c1ccc(Br)cc1,-12.9
7,O=C(c1cc2c(s1)-c1ccccc1OC2)N1CCN(c2ccccc2)CC1,8.08
8,COc1ccccc1CNC(=O)C1CCN(C(=O)NC2CCCCC2)CC1,10.6
9,Cc1cc(Nc2nnnn2-c2ccccc2)n(-c2ccccc2)n1,-21.8
10,O=C(c1ccc(Br)cc1)N1CCN(S(=O)(=O)c2ccccc2)CC1,-38.5
11,O=C(CN1CCC(NC(=O)c2cccc(F)c2)CC1)Nc1ccc(Br)cc1,-73
12,Cc1cc(C)cc(Nc2cnn(C34CC5CC(CC(CC(=O)O)(C5)C3)C4)c(=O)c2Cl)c1,5.39
13,CCOc1ccc2c(c1)c(N=NC(N)=S)c(O)n2C,1.21
14,Br.COc1cc2c(cc1OC)-c1c(OC)c(OC)cc3c1[C@H](C2)[NH+](C)CC3,-16.7
15,COc1ccc(C(=O)OCCN2CCN(C3=NS(=O)(=O)c4ccccc43)CC2)cc1OC,-32.9
16,Cc1ccc(NC(=O)c2cccc(S(=O)(=O)N3CCCC3)c2)nc1,-7.18
17,COc1ccc(Cn2nnnc2C(c2cc3cc(C)ccc3[nH]c2=O)N2CCN(C)CC2)cc1 (stereo not shown),-24.4
18,COc1cc(/C=N/NC(=O)CCOc2ccccc2C)cc(Br)c1O,-16.4
19,Cc1ccccc1NC(=O)C[n+]1cc(-c2ccccc2)n2c1CCC2.[Cl-],12.9
20,CN(C)CCCN(C(=O)COc1ccccc1)c1nc2cc3c(cc2s1)OCCO3,-45
21,COc1ccccc1C(=O)NCCCNc1ccc([N+](=O)[O-])cc1,-19.2
22,O=C(O)Cc1ccc(NC(=O)C2CC=CCC2C(=O)O)cc1 (stereo not shown),23.7

row,SMILES,"hERG current change (%, negative = inhibition) at 10uM [%]"
1,COc1ccc(Br)cc1/C=C(\C(=O)O)c1ccc(S(=O)(=O)N2CCCCC2)s1,0.483
2,CCc1ccccc1OCCCN1CCCC1.O=C(O)C(=O)O,-17.6
3,CS(=O)(=O)N(CC(=O)NCCC1=CCCCC1)c1cccc([N+](=O)[O-])c1,-32.4
4,Cc1cccc(NC(=O)c2cc3ccccc3o2)c1,-19.8
5,CN(C)CCn1c(C(=O)Nc2ccccc2)cc2ccccc21.Cl,-58.9
6,CCOC(=O)N1CCN(CC(=O)Nc2ccc([N+](=O)[O-])cc2C(=O)Nc2ccccc2F)CC1,-50.7
7,COc1ccc2c(Cl)c(C(N)=O)sc2c1,1.91
8,Cc1cc(C)c(N=Cc2c(O)[nH]c(=O)[nH]c2=O)c(C)c1,11.6
9,COc1ccc(NC(=O)c2ccccc2NC(=O)CN2CCCCCC2)cc1,8.82
10,Cc1cc(C(=O)COC(=O)C2CCN(C(=O)c3ccc(Cl)cc3)CC2)c(C)n1CC1CCCO1 (stereo not shown),-15.2
11,O=C(NC1CC2CCC(C1)N2Cc1ccccc1)c1cccc(F)c1 (stereo not shown),-60.5
12,Cc1cc(S(=O)(=O)n2cnc3cc([N+](=O)[O-])ccc32)ccc1Cl,-2.69
13,C=CCc1ccc(OCC(O)CN2CCC(Cc3ccccc3)CC2)c(OC)c1.Cl (stereo not shown),-77.5
14,CCCCCNC(=O)c1cccnc1SCC(=O)Nc1ccccc1OC,-65.6
15,Cc1ccc(S(=O)(=O)N(C)c2ccc(C(=O)N3CCN(Cc4ccc5c(c4)OCO5)CC3)cc2)cc1,-44.1
16,Cc1ccccc1N=CC=C1OC(C)(C)C(C)(C)O1,-1.54
17,COc1ccc(CN2CCNC(=O)C2CC(=O)NCCN2CCCCC2=O)c(F)c1 (stereo not shown),19.1
18,Cc1ccc(C2CC(c3ccccc3C)n3nc(N)nc3N2)cc1 (stereo not shown),-14.6
19,C=C1CC[C@@]2(O)[C@H]3Cc4ccc(O)c5c4[C@@]2(CCN3CC2CC2)[C@H]1O5,-2.73
20,CCOC(=O)c1c(C)n(C)c2cc(Br)c(C(=O)OC)cc12,-11.1
21,O=C(NCC1(c2ccccc2)CCOCC1)c1cccs1,13.9
22,CC(C)n1c(N2CCN(C(=O)Nc3ccc(F)cc3F)CC2)nc2ccccc21,-26.3
